# Data: PubChem BioAssay (NCI)
# The panel holds about 83,000 compounds, 20% with a hit somewhere; the sample as a whole holds those more often.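 The test compound was applied at a single concentration to cells in 96-well plates for 48 hours, and percent growth was recorded.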 Unmarked numbers belong to inactive results. Activity calls are given as the source filed them. Rule for the calls: active = growth percent below 10; inactive = the rest.
# How the values were obtained:
# Experiment in all cases: NCI-60 one-dose screen, 48 h (100 = growth as untreated, 0 = no growth, -100 = all killed)
# Details in all cases: 10 µM unless noted
# [1] = system: DU-145 prostate
# [2] = system: K-562 leukemia
# [3] = system: MALME-3M melanoma
# [4] = system: MDA-MB-231 breast
# [5] = system: RXF 393 renal
# [6] = system: SF-268 CNS
# [7] = system: SF-295 CNS
# [8] = system: SF-539 CNS
# [9] = system: UACC-257 melanoma
# [10] = system: M14 melanoma
# [11] = system: HCT-15 colon
# [12] = system: HT29 colon
# [13] = system: SNB-75 CNS
# [14] = system: SNB-19 CNS
# [15] = system: U251 CNS
# [16] = system: PC-3 prostate
# [17] = system: SK-MEL-5 melanoma
# [18] = system: UACC-62 melanoma
# [19] = system: LOX IMVI melanoma
# [20] = system: SK-MEL-28 melanoma
SMILES,growth [1],growth [2],growth [3],growth [4],growth [5],growth [6],growth [7],growth [8],growth [9],growth [10],growth [11],growth [12],growth [13],growth [14],growth [15],growth [16],growth [17],growth [18],growth [19],growth [20]
COc1ccccc1/C=C/C1=C(C)CCC(c2ccccc2OC)C1C (stereo not given),-8.51% (active),18.2%,80.9%,17.2%,28.5%,16.3%,-45.9% (active),0.327% (active),57.9%,-10.7% (active),9.57% (active),5.56% (active),42.2%,19.6%,15.4%,-33.2% (active),-13.3% (active),10%,7.24% (active),49.8%
COc1ccc(/C=N/NC(=O)Cn2nnc3ccccc32)cc1,117%,93%,103%,107%,93.7%,85.5%,103%,105%,95.2%,109%,104%,105%,90.6%,101%,102%,95.9%,110%,84.6%,106%,102%
CCn1c2ccccc2c2cc(C(O)c3cccc4ncccc34)ccc21 (stereo not given),8.08% (active),8.65% (active),57.7%,24.3%,40.6%,28.6%,18.4%,6.53% (active),70.8%,-4.81% (active),11.6%,8.32% (active),31.1%,36.4%,19.2%,13.4%,-4.22% (active),16%,-8.41% (active),61.5%
CCN1CCN(CCOc2ccc(CNc3ccc4nc(CCC5CCCCC5)[nH]c4c3)cc2)CC1,50.3%,6.76% (active),-88.2% (active),-31.4% (active),28.2%,54.4%,48%,-87.1% (active),-69.4% (active),-76.5% (active),-17.7% (active),8.35% (active),79.8%,39.3%,-19.7% (active),42%,-96.5% (active),-16.4% (active),-78.6% (active),-88% (active)
O=C(CN1C(=O)c2ccccc2S1(=O)=O)Nc1nc(-c2cc3ccccc3oc2=O)cs1,108%,100%,101%,114%,105%,95.7%,102%,95.8%,99.8%,106%,108%,103%,97.3%,101%,99.2%,97.7%,99.1%,97.8%,99.5%,107%
Cn1cc(-c2ccc3occ(-c4cccc(-c5ccncc5)c4)c3n2)cn1,26.9%,8.55% (active),21.2%,35.4%,4.67% (active),28.5%,1.64% (active),-23% (active),40.9%,1.71% (active),5.33% (active),7.76% (active),-12.8% (active),29.4%,25.4%,19.6%,-46.4% (active),-15.7% (active),14.9%,30.6%
C#Cc1cccc(Nc2ncnc3ccc(-c4cnc(Cl)c(NS(C)(=O)=O)c4)cc23)c1,2.5% (active),11.2%,-35.5% (active),-6.68% (active),-54.9% (active),-30.1% (active),-31.9% (active),-38.4% (active),-9.67% (active),-26.7% (active),-32.2% (active),-21.1% (active),-21.8% (active),-24.3% (active),-61.6% (active),-7.01% (active),-95.6% (active),-67.9% (active),-53.4% (active),-12.1% (active)
Cc1[nH]c(C(=O)Nc2ccc(C(N)=O)cc2OC(C)C)c(Cl)c1Cl,101%,79.9%,101%,91.4%,133%,97.5%,104%,92.8%,106%,108%,96.1%,111%,93.3%,99%,98.2%,99.3%,99.3%,106%,96.1%,106%
